# Screening data as filed in PubChem.
# nsP2pro inh – Primary qHTS for inhibitors of NSP2Pro chikungunya virus (CHIKV); Polyprotein P1234 (Chikungunya virus (strain S27-African prototype)), Q8JUX6; FRET peptide cleavage, nsP2pro, fluorescence 1 h; Potency, µM (series often up to 24.9 µM), inactives show top-dose activity change, negative = inhibition, most hits filed as inhibitors; hit rate 1.1% among 31,000; AID 1964107, 2024; calls by dose curve; note: nearly all actives have a fitted effect of over 60% in size
#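 Purified recombinant nsP2pro (150 nM final) in 10 mM Tris-HCl pH 8.0 with 0.01% Tween 20 was preincubated 15 min at room temperature with compound (7 concentrations, up to 25 uM). FRET peptide 2 substrate (2.5 uM final) was then added; fluorescence was read after 1 h.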
# The depositor's hits bear a star; i = inactive; ! = not confirmed by another sample; [ ] = remark or other dose. The entries come from a sample that favours hits as a whole. % is set by controls: 0 for no effect and ±100 for the full control effect; potency is the fitted concentration of half-maximal effect.
SMILES,nsP2pro inh
CCOc1ccc(S(=O)(=O)N2CCN(c3ccc(Cl)c(Cl)c3)CC2)c2ccccc12,-21.6%
Cc1ccc(S(=O)(=O)Nc2ccc(Cl)cc2C(=O)Nc2nc(-c3ccccc3)cs2)cc1,-5.8%
Cc1cccc(C(=O)Nc2cc3c(cc2N2CCCCC2)n(C)c(=O)n3C)c1,-9.0%
CC(C)COC(=O)c1ccc(N)cc1,-2.4%
O=Cc1c(-c2ccccc2)no[n+]1[O-],3.3%
O=C(CCCCSc1nnc(-c2cccc3ccccc23)o1)Oc1ccc(F)cc1,i
C=CCN1CC[C@]23c4c5ccc(O)c4O[C@H]2[C@@H](OCCOCCOCCOCCOCCOCCOCCOC)CC[C@@]3(O)[C@H]1C5,1.7%
CCCCCS(=O)(=O)c1oc(-c2cccs2)nc1S(=O)(=O)c1ccc(C)cc1,-16.3%
CC(C)[S+](=O)([O-])N1CCC2(CC1)CC(c1cccc(C(F)(F)F)c1)=NO2,i
C=C1CC23CCC4[C@@](C)(CCC[C@@]4(C)C(=O)O)C2CCC1C3 (stereo partly specified),12.9%
CN(CCC1CCCO1)c1ncnc2ccc(-c3ccc4c(c3)OCO4)cc12 (stereo unspecified),-4.6%
CN(C)C[C@@H]1CN(C)C[C@H]1NC(=O)NCc1ccc(OC(F)(F)F)cc1,0.0%
O=C([C@@H]1C[C@H](N2CCN(c3ncccn3)CC2)CN1)N1CCC(F)(F)C1,-12.8%
Cc1cc(CN2CCC23Cc2ccccc2NC3=O)no1 (stereo unspecified),-15.9%[39.2 µM]
O=[S+]1([O-])N(Cc2ccccc2)C[C@@H](O)[C@]12CCN(Cc1ccc(C(F)(F)F)nc1)C2,-25.6%
O=C(O)c1cc(O)c(O)c(O)c1,12.4µM*!
N[C@H](CO)C(=O)O,-26.2%
CC(=O)c1ccc(NC(=O)N[C@H]2CO[C@H]3[C@@H]2OC[C@@H]3Nc2nccc(-c3ccco3)n2)cc1,-11.1%
CC1(C)O[C@H]2CC(=O)OC[C@]23[C@H]2CC[C@@]4(C)[C@H](c5ccoc5)OC(=O)[C@H]5O[C@]54[C@]2(C)C(=O)C[C@@H]13,-13.4%
CN1CCC2=C(C1)C(c1ccccc1)c1ccccc12 (stereo unspecified),-6.7%
O=C(O)c1ccccc1Nc1cc(Cl)ccc1C(=O)O,-16.7%[10 µM]
CCCC(=O)N1Cc2ccccc2CC2(CCCN(Cc3ccccn3)C2)C1 (stereo unspecified),i
COCc1nc(CCNC(=O)NCCc2ccccc2)no1,-1.6%
CC(C)C[C@H](NC(=O)CNC(=O)OCc1ccccc1)C(=O)N[C@@H](Cc1ccccc1)C(=O)CCl,-24.9%
C=C1C(=O)O[C@H]2[C@H]1[C@@H](OC(=O)/C(C)=C\C)C[C@]1(C)O[C@@H]1[C@H]1O[C@H]1C(=C)[C@H]2O,-4.5%
SMILES,nsP2pro inh
O=C(c1cnccn1)N1C[C@@H]2OCC(=O)N(CC3CCCCC3)[C@@H]2C1,-29.0%[39.2 µM]
Fc1ccc(-c2ccc(Nc3nc(-c4ccncc4)nc4ccccc34)cc2F)c(F)c1,i
O=C1Nc2ccccc2CN(CC2CCCC2)C12CCNC2 (stereo unspecified),12.6µM*
O=C(CN1CCC2(CC1)NC(=O)CC2C(=O)O)NCc1ccccn1 (stereo unspecified),i
C[N+](C)(C)CC(O)CC(=O)O (stereo unspecified),-5.4%
CCCCCCC(=O)OCC(COC(=O)CCCCCC)OC(=O)CCCCCC,-21.5%
CCOC(=O)C(Cc1ccccc1)NC(=O)Cn1nnc(-c2ccc(C)cc2)n1 (stereo unspecified),-19.6%
CC(=O)OC1CCC2(C)C(=CCC3C2CCC2(C)C(c4cccnc4)=CCC32)C1 (stereo unspecified),-5.7%
CC12CC(O)C3CC1(O[C@@H]1O[C@H](CO)[C@@H](O)[C@H](O)[C@H]1O)C3(COC(=O)c1ccccc1)C(=O)O2 (stereo partly specified),-14.6%
COC(=O)C1=COC(OC2OC(CO)C(O)C(O)C2O)C2C(C)CC(=O)C12O (stereo unspecified),-13.8%[10 µM]
O=C(Nc1ccc(-c2nc3ccccc3[nH]2)cc1)c1ccc2ncsc2c1,11.2µM*
CCOCc1cc(OC)c(-c2ccc(C[C@H](NC(=O)c3c(F)cccc3F)C(=O)O)cc2)c(OC)c1,-7.4%
Nc1ncnc2c1ncn2[C@H]1O[C@@H](C(=O)N2CCN(CC(=O)Nc3cccc4c3CNC4=O)CC2)[C@H](O)[C@@H]1O,-10.4%
CCN(Cc1cccc2nonc12)CC1CCCN(CCc2cccc(OC)c2)C1 (stereo unspecified),i
COC(=O)C1=C(C)NC(C)=C(C(=O)OCC(C)=O)C1c1ccccc1[N+](=O)[O-] (stereo unspecified),12.4µM*
CCOc1ccc(-c2nc(CNC(=O)Nc3ccccc3)c(C)o2)cc1,-17.7%
Cc1cc(C)nc(NC(=S)N2CCN(c3ccc([N+](=O)[O-])c4cccnc34)CC2)c1,4.0%
O=C1Nc2ccccc2/C1=C/c1cccc(C(=O)O)c1,i
O=C(Nc1ccc(Cl)cc1)N1CCC(c2ccccc2)C1 (stereo unspecified),-10.2%
CC(C)(C)OC(=O)N1CCC(c2c(C(=O)NCCc3ccccc3)cnn2-c2ccc(F)cc2F)CC1,3.8%
COc1ccccc1Oc1ccc(N(Cc2cccnc2)S(=O)(=O)CC(F)(F)F)cc1,11.1µM*
CCCCCC/C=C\CCCCCCCC(=O)O,10.4%
OCc1ccc(-c2ccc3ncnc(N4CCOCC4)c3c2)o1,12.6µM*
Cc1ccc(CN2CCc3nc(C(=O)Nc4cccnc4)oc3CC2)o1,10µM*
COC(=O)[C@@H](N)CS,11.1µM*
SMILES,nsP2pro inh
CCCCN1CCc2nc(N3CCN(C)CC3)ncc2C1,10µM*
Cc1ccc(CCNC(=O)c2c(C)nn(-c3ccc(F)cc3)c2-n2cccc2)cc1,-16.6%
CCOc1ccc(NC(=O)CN2CCN(S(=O)(=O)c3ccc(OC)cc3)CC2)cc1,-29.1%
N#Cc1c(N2C[C@@H]3NCCO[C@H]3C2)c(F)cc2c(=O)c(C(=O)O)cn(C3CC3)c12,6.2%
CCOc1cccc(CNc2ccc(O)cc2)c1OCc1ccccc1Cl,11.2µM*
CCOc1ccc(CCNC(=O)c2cc3cnccc3n2Cc2cccc(C)c2)cc1OCC,i
COC(=O)c1ccc(Cn2nnc3sc4c(c3c2=O)CCCC4)cc1,-22.4%
Cc1cc(C)nc(NC(=S)N2CCN(c3ccc(Cl)c(Cl)c3)CC2)c1,0.0%
COC1=C2C[C@H](C)C[C@H](OC)[C@H](O)[C@@H](C)/C=C(/C)[C@H](OC(N)=O)[C@@H](OC)/C=C\C=C(\C)C(=O)NC(=CC1=O)C2=O,12.4µM*
O=C(N[C@H]1CCS[C@H]2CCC[C@@H](C(=O)O)N2C1=O)[C@@H](S)Cc1ccccc1,-25.1%
CC(=O)c1cccc(NC(=O)c2c(C)nn(-c3ccc(F)cc3)c2-n2cccc2)c1,10µM*
CCC[C@@H](NC(=O)[C@@H]1[C@H]2CCC[C@@H]2CN1C(=O)[C@@H](NC(=O)[C@@H](NC(=O)c1cnccn1)C1CCCCC1)C(C)(C)C)C(=O)C(=O)NC1CC1,7.94µM*
Cn1nc(C2CCCC2)cc1[C@H]1CN2CC[C@H]1C[C@@H]2CNC(=O)c1cccs1,1.0%[39.2 µM]
O=C(O)c1ccnc2cc(C(OCCN3CCC(F)(F)CC3)c3ccccc3Cl)[nH]c12 (stereo unspecified),7.2%
C=C(C)C(=O)O[C@H]1[C@H]2C(=C)C(=O)O[C@@H]2C[C@@H](C)[C@@H]2O[C@@H]2C(=O)[C@](C)(O)[C@@H]1OC(=O)C(=C)C,-3.2%[10 µM]
Cc1nn(-c2ccc(F)cc2)c(-n2cccc2)c1C(=O)N1CCCCC1C (stereo unspecified),-28.7%
O=C1N/C(=C\c2ccco2)C(=O)N1Cc1ccc(F)cc1,i
